The whole screen tested about 290,000 compounds, of which about 370 (0.13%) were called active.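 Rule for the calls: active = spots per cell inhibited over 60%, with over 100 cells counted and total cytoplasm intensity under 500,000; inconclusive = wells with under 100 cells, flagged as likely toxic; inactive = the rest.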 Only a selection was taken, and actives are over-represented in it overall. Entries with a potency or affinity are not part of this list.
Each compound was assayed against G-protein coupled receptor 55 (Homo sapiens) (UniProt Q9Y2T6) (assay: inhibition of LPI-stimulated GPR55 beta-arrestin translocation – imaging, U2OS, beta-arrestin-GFP, LPI agonist, primary screen (AID 2013;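 note: U2OS cells stably carrying GPR55 and arrestin-GFP stimulated by 5 µM LPI near EC80; imaged beta-arrestin-GFP aggregate spots per cell after agonist stimulation; plate controls were LPI-stimulated DMSO wells for no effect and DMSO wells without LPI for full effect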)). Details: LPI antagonism, at 10 µM, stronger effect = higher value.
Chain of G-protein coupled receptor 55 (Homo sapiens) (Q9Y2T6 whole entry, looked up): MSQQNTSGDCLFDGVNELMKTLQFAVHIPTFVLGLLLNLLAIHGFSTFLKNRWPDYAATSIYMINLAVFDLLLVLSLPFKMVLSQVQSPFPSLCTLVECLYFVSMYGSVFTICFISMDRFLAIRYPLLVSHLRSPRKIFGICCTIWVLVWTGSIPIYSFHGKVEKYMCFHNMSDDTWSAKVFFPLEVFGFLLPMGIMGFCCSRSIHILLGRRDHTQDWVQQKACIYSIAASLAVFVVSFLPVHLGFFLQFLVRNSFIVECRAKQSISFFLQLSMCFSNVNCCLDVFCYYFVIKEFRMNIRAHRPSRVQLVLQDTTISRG

inhibition, inactive:
Cc1[nH]c(C)c(S(=O)(=O)N2CCCCC2)c1C(=O)N1CCCCC1 29.6%, CN(C)S(=O)(=O)c1ccc(N)c([N+](=O)[O-])c1 16.6%, O=C(CCn1ccnc1)Nc1cc(Cl)ccc1O 4.7%, Cc1ccc(CNC(=O)C(NS(=O)(=O)c2ccc3nc(C)sc3c2)C(C)C)cc1 (stereo unspecified) 3.8%, COc1ccccc1CNC(=O)C1CCN(S(=O)(=O)c2ccc(-n3cnnn3)cc2)CC1 1%, COc1ccc(-n2c(C)cc(C=O)c2C)cc1Cl 15.8%, CN(CC(=O)Nc1cccc(F)c1)CC(=O)Nc1ccccc1Oc1ccccc1 2.5%, O=C(COc1cccc(C(F)(F)F)c1)N1CCN(c2ccc(O)cc2)CC1 -7.2%, O=C(O)c1cc(Nc2cc(Cl)c3nonc3c2[N+](=O)[O-])ccc1O -3.1%, Cc1ccc(S(C)(=O)=NS(=O)(=O)c2cccc3nsnc23)cc1 (stereo unspecified) 5%, COc1ccc(NC(=S)N(CCCN2CCOCC2)Cc2ccccn2)cc1 -18.2%, CCCn1c(SCc2nc3sc(C)c(C)c3c(=O)[nH]2)nc2ccccc2c1=O 8.6%, COCCNC(=O)c1ccccc1NC(=O)CN(c1ccc2c(c1)OCO2)S(C)(=O)=O 6.3%, Cc1ccc(OCC(O)Cn2c(=N)n(Cc3ccccc3)c3ccccc32)cc1 (stereo unspecified) 13.1%, CC(=O)/C=C1\N(C)c2ccc(C)cc2C1(C)C 9.7%, CCOc1ccc(OCc2ccc(C(=O)N3CCCCC3)o2)cc1 18.5%, O=S1(=O)CCC(NC(=S)SCc2ccccc2Br)C1 (stereo unspecified) 8.1%, COc1ccc(C(C(=O)NCCC(C)C)N(CCCO)C(=O)c2snc(C(N)=O)c2N)cc1OC (stereo unspecified) 5%, COCCn1c(SCC(=O)NC2CCCC2)nnc1-c1ccncc1 1.6%, O=C(O)c1cc2c(cc1NC(=O)c1ccccc1OC(F)F)OCCCO2 -0.6%, COc1ccc(N2CCN(C(=O)Cn3ncc4c([nH]c5ccccc54)c3=O)CC2)cc1 -7%, CC1CN(S(=O)(=O)c2ccccc2)CN1C(=O)N1CCOCC1 (stereo unspecified) 15.3%, CC1(c2cc([N+](=O)[O-])cc([N+](=O)[O-])c2)CC(C)(C)N(C(=O)c2ccccc2)c2ccccc21 (stereo unspecified) -0.2%, Cc1ccc(NC(=S)NNC(=O)c2c([N+](=O)[O-])c(C)nn2C)cc1 -1.6%, COC(=O)c1ccccc1SCc1csc(C)n1 5.7%, NC(=NC(=O)c1ccccc1)N1CCN(C(c2ccccc2)c2ccccc2)CC1 22.5%

Source: PubChem BioAssay AID2013 (Sanford-Burnham Center for Chemical Genomics, 2009)
